Assay outcomes deposited in PubChem BioAssay by National Center for Advancing Translational Sciences (NCATS).
HP1b binding inh: blocks HP1-beta chromodomain binding to methylated histone tails | P83916 | AlphaScreen HP1-beta / biotin-H3K9me3 peptide binding | Potency, µM (top dose mostly 114 µM), for the others: at the top dose activity change, negative = inhibition, actives largely listed as inhibitors | 390,000 compounds, 0.56% hits; further: potency means the concentration at half of the fitted maximal effect; nearly all actives have a fitted effect of over 70% in size
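HP1-beta protein (50 nM final) preincubated 30 min at room temperature with biotinylated H3(1-18)K9me3 peptide (50 nM) in PBS pH 7.4, 0.01% Tween-20, then compound added for 30 min. AlphaScreen streptavidin donor/nickel chelate acceptor beads (10 ug/mL final), 30 min dark, luminescence read.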
BAZ2B inh: BAZ2B (human) inhibition; Q9UIF8; AlphaScreen BAZ2B-H3K14Ac peptide displacement; Potency, µM (top dose mostly 114 µM), without a hit: at the top dose activity change, negative = inhibition, most hits filed as inhibitors; 360,000 compounds, 4.4% hits; further: potency means the concentration at half of the fitted maximal effect; on the % scale 0 is the no-effect control and ±100 the full control effect; nearly all actives have a fitted effect of over 60% in size
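Multi-concentration screen (max 110 uM) measuring displacement of acetylated histone H3 peptide from BAZ2B by AlphaScreen, using 50 nM protein, 50 nM peptide and 10 ug/mL streptavidin donor plus Ni-chelate acceptor beads.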
PI5P4K alpha inh: blocks human PI5P4K alpha kinase activity; 330,000 compounds, 1.2% hits; PI5P4Kalpha enzyme, ADP-Glo luminescence, 60 min; stronger effect = lower value; P48426; AID 652105; max response, %; active means max response of -50% or lower; inconclusive means between -30% and -50%; inactive means -30% or higher; further: value at the top dose of about 77 µM; on the % scale 0 is the no-effect control and ±100 the full control effect
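qHTS, 1536-well: enzyme/substrate mix, compound by pin tool, 5 microM ATP final; RT 60 min; ADP-Glo reagents 1 (45 min) then 2 (30 min); luminescence.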
KAT2A inh: GCN5L2 (KAT2A) acetyltransferase inhibition | Q92830 | GCN5L2 HAT assay, ThioGlo1 CoA-SH fluorescence | Potency, µM (titrated, usually from 58.9 µM), for the others: top-dose activity change, negative = inhibition, actives largely listed as inhibitors | 390,000 compounds, 0.21% hits | AID 504327; further: potency means the concentration at half of the fitted maximal effect; on the % scale 0 is the no-effect control and ±100 the full control effect
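Preincubate 20nM GCN5L2 with compound 15 min, RT → add 50uM ThioGlo1 + 75uM H3(1-25) + 70uM acetyl-CoA → read fluorescence 0 and 20 min. Primary qHTS; fluorescent artifacts likely.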
PLK1 PBD inh: PLK1 (human) polo-box domain binding inhibition; Potency, µM, for inactives: max response, negative = inhibition, usual class: inhibitors; 360,000 compounds, 2.8% hits; Plk1 PBD binding of FITC phosphopeptide, fluorescence polarization; AID 720504; further: potency means the concentration at half of the fitted maximal effect; series mostly up to about 57 µM; on the % scale 0 is the no-effect control and ±100 the full control effect; nearly all actives have a fitted effect of over 65% in size
Target sequence (P53350 whole entry, looked up, the tested form may be a part): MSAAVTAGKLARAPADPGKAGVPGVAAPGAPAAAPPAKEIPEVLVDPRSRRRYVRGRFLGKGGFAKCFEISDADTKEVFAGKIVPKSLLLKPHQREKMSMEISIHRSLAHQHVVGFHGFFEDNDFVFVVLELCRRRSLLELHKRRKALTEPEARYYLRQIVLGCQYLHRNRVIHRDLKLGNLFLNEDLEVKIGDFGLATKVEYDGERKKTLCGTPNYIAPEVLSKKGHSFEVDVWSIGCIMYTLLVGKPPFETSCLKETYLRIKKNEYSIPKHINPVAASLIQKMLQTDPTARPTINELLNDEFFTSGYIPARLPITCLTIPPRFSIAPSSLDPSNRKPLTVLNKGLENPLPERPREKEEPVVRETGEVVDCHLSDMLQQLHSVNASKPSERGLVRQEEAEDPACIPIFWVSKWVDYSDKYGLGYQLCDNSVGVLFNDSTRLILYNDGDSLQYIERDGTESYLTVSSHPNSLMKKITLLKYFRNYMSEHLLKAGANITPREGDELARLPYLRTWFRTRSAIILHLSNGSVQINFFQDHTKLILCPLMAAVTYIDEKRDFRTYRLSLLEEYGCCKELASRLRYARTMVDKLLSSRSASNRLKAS
JMJD2A Tudor inh: JMJD2A Tudor domain (human) inhibition; AlphaScreen JMJD2A-Tudor / H3K4me3 peptide binding; Potency, µM (top dose mostly 114 µM), without a hit: at the top dose activity change, negative = inhibition, most hits filed as inhibitors; 390,000 compounds, 4.4% hits; AID 504339; further: potency means the concentration at half of the fitted maximal effect; on the % scale 0 is the no-effect control and ±100 the full control effect; nearly all actives have a fitted effect of over 50% in size
Starred values were filed as active, the others as inactive; ? = inconclusive; nt = not tested or not shown; [ ] = remark or other dose. A selection: hits, their analogues and other compounds. The true share with any hit is near 7%. Unless noted, the call rests on the fitted dose curve; in most records, active means well fitted curve in the direction sought with a large enough effect; inconclusive means small, poorly fitted or top-dose-only effect, or another doubt; inactive means no such curve, though single readings can be large; an effect the other way counts as inactive or inconclusive.

SMILES | HP1b binding inh | BAZ2B inh | PI5P4K alpha inh | KAT2A inh | PLK1 PBD inh | JMJD2A Tudor inh
C=CCn1c(SCc2cc([N+](=O)[O-])cc3c2OCOC3)nc2cc(C(=O)O)ccc2c1=O | 27.3% | -21.1% | -73.8* | 0.1% | -12.8% | -23.2%
Cc1ccc(-c2c(C(=O)Nc3ccccc3C)c(C)[nH]c(=S)c2C#N)o1 | 5.0% | 79.4µM* | ? | ? | ? | -3.8%[11.4 µM]
COC(=O)[C@H]1C[C@H](OC(=O)NCc2ccccc2F)[C@@]2(O)CN(S(=O)(=O)c3ccc(C)cc3)CC2[C@H]1C(=O)OC (some centres not stated) | nt | nt | 9.2 | nt | -0.7% | nt
CCn1c(N)c(C(=O)NCCOC)sc1=S | ? | 5.0% | -12.1 | -12.1% | 26.7µM* | 2.9%
CCC(=O)N(Cc1ccco1)Cc1cc2cccc(C)c2n2nnnc12 | 32.5% | -15.5% | 4.5 | 2.4% | -0.9% | -11.6%
COc1ccc(N=C2C(=O)N3c4c(cccc42)C(C)=CC3(C)C)cc1 | 28.2µM* | 35.5µM* | -12.0 | 3.5% | -16.9% | 14.1µM*
COc1cccc(OC)c1C(=O)N1CCN(Cc2ccncc2)CC1 | ? | 20µM* | -0.1 | -4.4% | 0.3% | 8.91µM*
CN(Cc1cccs1)c1ncnc2ccc(-c3ccc4cn(C)nc4c3)cc12 | nt | nt | nt | nt | nt | -24.8%
CN(C)CCOC1c2ccccc2C=Cc2ccccc21 | 28.0% | nt | -8.9 | nt | -2.9% | -17.6%
CCOC(=O)C1CCCN(C(=O)Cc2ccc(C)cc2)C1 (configuration not stated) | -15.1% | -6.5% | -27.7 | 0.0% | 26.7µM* | -11.5%[11.4 µM]
CC(=O)Nc1ccc2nc3c(=O)n(C)c(=O)n(C)c3nc2c1 | -8.6% | ? | ? | ? | ? | 79.4µM*
O=C(c1cccc(F)c1)N1CCN(CC2CC3C=CC2C3)CC1 (configuration not stated) | ? | 50.1µM* | -9.5 | -1.3% | -12.6% | 5.62µM*
CCCCN(C(=O)c1cc(-c2ccco2)nc2ccccc12)c1c(N)n(CCC)c(=O)[nH]c1=O | 1.8% | ? | -73.5* | -18.5% | -21.4% | ?
Cc1noc(C)c1S(=O)(=O)N(C)C[C@H]1OCc2cn(nn2)CCCC(=O)N([C@H](C)CO)C[C@@H]1C | nt | nt | 3.3 | nt | -2.3% | nt
Cc1ccc(C(=O)NNC(=O)c2csc(N3CCOCC3)n2)s1 | 38.1% | 0.0% | -4.0 | 0.8% | -6.0% | 3.4%
COc1ccc(CNc2ccc(C)cc2)cc1Br | ? | 50.1µM* | 3.2 | -10.1% | -7.4% | -35.9%[57.1 µM]
[O-][n+]1nc2ccccc2c2ccccc21 | 30.5% | nt | 6.9 | nt | 1.0% | -6.8%
COc1ccc(CCCc2nnc(SCC(=O)Nc3cccc(F)c3C)o2)cc1 | 37.7% | -4.6% | nt | -8.6% | nt | ?
COc1ccc(OC)c(NC(=S)NCC(c2cccnc2)N2CCOCC2)c1 (configuration not stated) | 8.2% | 5.0% | -5.2 | -6.8% | 15µM* | -15.5%
COC(=O)c1ccccc1NC(=O)CC(=O)Nc1ccccc1C(=O)OC | 23.1% | 4.3% | -1.1 | -18.0% | -5.1% | -3.7%
CS(=O)(=O)c1cc([N+](=O)[O-])c(Sc2nc3ccccc3[nH]2)c([N+](=O)[O-])c1 | ? | -29.3% | nt | 1.1% | 1.5µM* | ?
O=C1CCCC2=C1C1(CCS(=O)(=O)C1)N=C(Nc1nc3ccccc3o1)N2 (configuration not stated) | nt | nt | nt | nt | nt | -16.3%
Oc1cccc(Nc2nc(O)c(/C=C3\C=Nc4ccccc43)s2)c1 | 11.3% | ? | -101.6* | -4.1% | 28.9% | -23.5%[11.4 µM]
N#Cc1cccc(NC(=O)Cn2cnc(S(=O)(=O)N3CCCC3)c2)c1 | 29.6% | 1.1% | -0.5 | -1.4% | -9.3% | -5.5%
CCOC(=O)CC(NS(=O)(=O)c1ccc2[nH]cc(C(=O)O)c(=O)c2c1)c1ccc(OCC)c(OC)c1 (configuration not stated) | 50.1µM* | 28.2µM* | -19.3 | -19.5% | ? | 22.4µM*
COc1cc(NC(=O)/C=C/c2ccccc2)c(C(=O)O)cc1OC | -2.0% | -5.5% | -28.8 | -10.3% | 16.8µM* | -8.8%[11.4 µM]
N#Cc1c(NC(=O)C2CC(c3ccccc3Cl)=NO2)sc2c1CCC2 (configuration not stated) | -26.2% | 0.6% | nt | -7.1% | ? | -23.3%
